Our source for the z-score values is PubChem BioAssay AID1508600 (Functional Genomics Laboratory (NCATS/FGL), 2020).

In all, about 53,000 sequences went through this assay and about 3,700 (7%) were called active. The full list was thinned out, with actives kept by preference. Values without a mark were called inactive.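 How the source made its calls: active means gene knockdowns whose robust z-score for IL-1 alpha signal is at least 2 or at most -2, so actives lie on both sides; inactive means the rest.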

This test is described as follows: Components of the Cytosolic LPS Sensing Pathway: Gene Identification via Genome-wide siRNA Screen.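 Further: robust z of the log signal after scaling to non-targeting control siRNA wells of the plate.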 The settings on record: RAW264.7 macrophages, IL-1a HTRF, actives lie on both sides, screened at 100 nM (by protocol), cells primed 5 h with Pam3CSK4 first. An outline of the steps: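 RAW264.7; siRNA 100 nM final, RNAiMAX, 48h 37 degrees C; Pam3CSK4 5 h; LipidA + TransIT-TKO 24 h; IL-1a HTRF; CellTiter-Glo viability; robust z vs negative-control median.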
(In general: TR-FRET usually uses a lanthanide donor and a delayed reading to cut background.)
In the case of GGGAAACUCUCAGAUGAAGTT against Sh2d7, the z-score was -1.9. In the case of GGACAAGUUUGACUGUUACTT against Als2cl it was 0.158. Turning to CCCUCAGGACACGUUUUAGTT against Wdsub1, the z-score is -2.14 (active). As for GGAGAGAGAUUUUCAAUAUTT against Gtdc1, the z-score is -0.41.

Turning to CCUGCGCUUCUGACUAUCUTT against Dcbld1, the z-score is 0.18. Take GCAUAAUAAGCCAAUUCUGTT against Med17: the z-score was -0.355. As for GGGCACAUACUCAGAUGAATT against Ngfr, the figure is -0.62; as for CCAUAUAGCCUCAAAAUCGTT against Acat2, -0.395.

Take CCAGGCCAAAUCUCACAAUTT against A730008H23Rik: the z-score was -2.2 (active). In the case of GGAUCAACGAGGUAAAGUCTT against Itga8 it was 0.101.

As for GGAAAUAUUGUCAUCAUGGTT against Olfr1302, the z-score is -0.483. As for GGAAAAUGAAGGUUCAGAATT against Pkib, the z-score is -0.185. Regarding CCACAAGCAGUGCUCUUUCTT against Cyp3a13, the z-score is -2.08 (active). As for GCCAAAACAUUUCAGAGCCTT against Hemk1, the figure is -0.000768; as for GGAGUAGAUUUAAAAGGCATT against 4933440M02Rik, 0.145; as for GGUUUUGUGGGAAGAGUCATT against Ccdc163, -2.99 (active). In the case of GGUAGCUAAGAAGUUUAUUTT against Dck it was 1.55. In the case of GGCAUUCAGGAAGUUACUGTT against Krt75, the z-score was -1.63. In the case of GGAACCUAACAGAGAAACATT against Prpsap2 it was -0.166. GGGUAAUUAUUGUUUUCUGTT against Eif4e3: the z-score was 2.19 (active).

Regarding GGCUGCACAAAACGAGAUCTT against Tcirg1, the z-score is -0.0738. Consider GGAGAAGGGCCUGAAGUAUTT against Lsm5, for which the z-score was -1.77. For CCACAGUCUAUUCAAACUUTT against Ncapd3, the z-score was -1.12.

For GGAGGUUGGGAUGAAUUAUTT against Rab6b, the z-score was 4.26 (active). On to GGAACUGAAAUUCAGUUGGTT against Azin1, for which the z-score was 0.218.

Consider GCUUGGUAAAAUGAAAGUCTT against Klhl12, for which the z-score is 0.22. Take GCACAAUGGUGUUAAGUCATT against Ado: the z-score is 2.3 (active). Regarding GGACACAAAGAAGAAGAGGTT against Tarsl2, the z-score is 0.707. As for CGAGAUGUGUGUUAAAGGATT against Utp23, the figure is 0.934. As for GGCAAGUGCCCAAGUUUGUTT against Ifi35, the z-score is 1.08. For the sequence GGACAUUCUGCUACACAAGTT against Bsx, the z-score was 2.63 (active). On to GGUGGUGAUAAGCUUCCUCTT against Olfr1417, for which the z-score was -1.87. GGGAAAAGAAAGUACCUACTT against Zcchc10: the z-score was 2.26 (active).

Turning to GGAGAAAAAUCCUACCGACTT against Zmym5, the z-score was 0.56.

Turning to GGUGGAAGAUUAGUGACUUTT against Trim38, the z-score is 1.63. In the case of GCAGCAGGAAGGAUCAUUCTT against Ly6h it was -0.0488.

In the case of GGGCUGGAAUCUAGGAAGUTT against Ccr10, the z-score is 2.68 (active).

Consider GGCCAUUAAAUUUAUCAACTT against Aldh3a1, for which the z-score is 1.61.

For the sequence GGCUUUUGAGAAUUCAUUCTT against Kcna5, the z-score was 2.75 (active). Take CGACAGUGAAUGCGCUAAGTT against Slc7a9: the z-score is -0.218. As for CGACCUAACCAACAUGCUUTT against Asap3, the figure is 0.0248; as for CGAGAAGAACUGUGUAAAGTT against Vldlr, -0.184; as for CGUCCUAGGAAUCUACUUUTT against Itgad, 2.63 (active). Turning to GGCAUUACAUUUCAAUGAATT against Serpinb12, the z-score is -0.71. As for GCCUAACCAACAAUUCUACTT against Oas1b, the figure is 1.61; as for GGAAGUUCGUGGAAGGCAATT against Pck1, 0.188; as for GGCUUUUAAGUUCUUCCAGTT against Ptbp3, 2.44 (active). Regarding GGCCAUGAAUCUUGUUGGGTT against Scg5, the z-score is -0.684. GUUUUUGCUAUGGCUCGUATT against H3c1: the z-score was 0.92.

Turning to GGCUUUCUUCAACCUGAGUTT against Duoxa1, the z-score is -2.43 (active). As to GGAACCAUGGACCUUAAUUTT against Rbm4, the z-score was 0.291. On to GGAGAACCCAUUAAAGAAATT against Amd1, for which the z-score was 0.408.

With CCGUGAUCUUAAACCCUCUTT against Mapk7, the z-score is -0.988.

For the sequence CCAGAUUCCUCUUGGCCGATT against Spryd7, the z-score was 0.36. In the case of GGUGUUGAGAUCCACAAGGTT against Tceanc2 it was -2.44 (active). Regarding CGAGUGUUCCUCCAAGUGCTT against Fhl5, the z-score was 0.384. In the case of GCCUGAUAGUGGUGGACAGTT against Tmem45a2 it was 3.29 (active).

As to GGUACAUUGGCAUUGUGAATT against Hnrnpf, the z-score was 0.525.

Consider GGCCUCUUACAAAGUGAGATT against Supt7l, for which the z-score is -0.265. As for GCUAAAAGGUAAGUACUUCTT against Lncpint, the figure is 0.981; as for GCCCAUUGUAUGACUGCCGTT against Gfra2, 3.21 (active). As for GGGCUUUCUCAGAAAAGAATT against Olfr508, the z-score was -1.29. In the case of GGAGAAAAAGAGAAGUAUUTT against Skint9, the z-score is -0.874. With GGGUAUUAAAACCUCACUUTT against 4931406H21Rik, the z-score is -2.58 (active).

GGUUAUAGCUUCAAUAGCUTT against Bphl: the z-score was -0.61. As for GGCAAUAACUGCUUUAUCUTT against Olfr509, the figure is -0.68; as for CCGGUUUCAAAUUGCCACUTT against Psmb4, -2.73 (active). As to GGUGGAGUUAGAAAACUACTT against BC048679, the z-score is -0.341. With CCUAGUCUAGCUGACUUGCTT against Eppin, the z-score was 1.41.

GGACCUCCACCGUUACUACTT against Sgsh: the z-score was 0.367. As for GGAAGUAUGAAAUUAUCAGTT against Car12, the figure is 0.0371; as for GCUCUGCUAACUUACAUCUTT against Mtmr11, 1.75. As for GCCUAUUCUAUCGAUAACCTT against Cdh23, the figure is 0.801; as for GGGCCUGCUCUCUUUUCUGTT against Mfsd14b, 1.18; as for GGAUACAUGUGGUGCCAAUTT against Banf1, -0.529. In the case of GCCAAUGACCCAAAUUCUATT against Ppip5k1 it was 0.812; in that of GGUAUCGUAUAUGGAGAUCTT against Kif13a, 2.12 (active). Consider CCAUCACGGAUAAUCAUCGTT against 4931417E11Rik, for which the z-score was -1.65.

Take GGUUCAUCUUUCAAAUCUATT against Kpna4: the z-score was -0.676. Turning to GGAACACUGUAUCUUACGGTT against Mtmr6, the z-score is 0.599. Regarding GGAGGAAGUUGAAAAUGAATT against Myom2, the z-score is 0.157. For the sequence GCCUAAAAAGAGUGGGUCATT against Mllt1, the z-score was -2.73 (active). With GGAGGGAAGAAACAAUCUATT against Rnf40, the z-score is 0.497. As for GGCAAAAUAGAGAAAUACATT against Lima1, the figure is 2.37 (active); as for CCAUUACUUCUGUGACCUCTT against Olfr32, -0.289.

Consider GCGACAAAUCAAAAAGGCCTT against Dnajb9, for which the z-score was -0.0942.

As for CCAAAUAUCCGGCCAUGACTT against Lgals6, the z-score is -0.877. For the sequence GGAAAAGAGAAGAAGGCACTT against Taf6, the z-score is 0.654.

CCGACAGCUCUAAAGGAACTT against Celf6: the z-score is 0.838.

On to “CCAAAACUAGGAAGAAACATT against Olfr716”, for which the z-score is -2.3 (active). GGGUUUCUGUGAGAGACAATT against Ube2f: the z-score was 1.01. In the case of CGCAUACAUCAGGUCACUATT against Katnb1 it was -0.74; in that of GGCUAUUUUGGCUUGUAAATT against Jam2, -0.504.

With GGUCCAGGUCUGAAUCUAGTT against Tra2b, the z-score was 2.48 (active). For CCUGGAAACUAUUUUGAUGTT against Katnal2, the z-score is 0.0379. For GGGAAUCCUAGACAUGCUGTT against Nphp4, the z-score was -1.91. In the case of ACUCCUAUGAGCUAGCUGUTT against Krt42 it was 0.919. GGAAUGGUAUCAGACUUCUTT against Tarm1: the z-score is 1.54. In the case of GGAUUUGAACUCAGAUGUUTT against A430057M04Rik it was 2.15 (active); in that of AAACUAGGGUCGAUUUCACTT against Hmgn3, 0.704; in that of GGAAGAAUUCUUGAAGAUGTT against Cetn4, 1.13. As for GGGAAGUUGUCCUUGAAGATT against Cd36, the z-score is -0.037. GCCAUGUGUAUGGUAGUCUTT against Olfr1247: the z-score was -1.22.

As to GGACAAGGCUGCUACUUCATT against Pou6f2, the z-score was 1.74. In the case of CCGGGAAAGAACUCCUAAGTT against Wnt8b it was 0.0331; in that of GCCAGUAACCAGAAAAUUGTT against Sycp3, -2.01 (active). In the case of CCACCCAAAAGUAAAAAGUTT against Rpp38 it was -1.29; in that of GCCGUAUCGAUUCUAUUUCTT against Slc6a17, 1.09.
